Results reported in PubChem BioAssay (Tox21).
Records with an inconclusive call do not appear. Where a call stands in place of a potency, no number is given. Active and inactive are the calls of the source. Unless noted, the call rests on the fitted dose curve; in most records, active means well fitted curve in the direction sought with a large enough effect in the repeat runs; inconclusive means weak or mixed curves; inactive means no such curve, though single readings can be large; an effect the other way counts as inactive or inconclusive.

Columns and labels:
[1] = qHTS assay for small molecules that induce genotoxicity in human embryonic kidney cells expressing luciferase-tagged ATAD5 (AID 651632); further: nearly all actives have a fitted effect of over 15% in size
Summary of the method: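 Cells were seeded at 2,000 per well, dosed with compound, and incubated 16 hr at 37C in 5% CO2. Luciferase activity was then quantified after a 30 min room-temperature incubation with Amplite.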

[2] = qHTS assay for small molecule agonists of the p53 signaling pathway - cell viability (AID 651633; calls by dose curve; further: nearly all actives have a fitted effect of over 30% in size; further: potency means the concentration at half of the fitted maximal effect)
Summary of the method: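 Viability counter-read: CellTiter-Glo luminescence (30 min, room temperature) in the same p53RE-bla plates. These plates had been exposed to compounds for 16 h at 37 C.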

[3] = qHTS assay for small molecules that induce genotoxicity in human embryonic kidney cells expressing luciferase-tagged ATAD5 - cell viability (AID 651634; calls by dose curve; further: nearly all actives have a fitted effect of over 25% in size; further: potency means the concentration at half of the fitted maximal effect)
Summary of the method: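 Cells (HEK293T, luciferase-tagged ATAD5) are seeded at 2,000 per well, dosed with compound or DMSO vehicle, and incubated 15.5 hr at 37C and 5% CO2. CellTiter-Fluor is added for 30 min before fluorescence is measured.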

[4] = qHTS assay for small molecule disruptors of the mitochondrial membrane potential - cell viability (AID 720634; calls by dose curve;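 further: human HepG2 liver cancer cells; nearly all actives have a fitted effect of over 20% in size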)
Summary of the method: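 Cytotoxicity was measured by ATP quantitation in HepG2 wells that had first been treated with compound for 1 hr and stained with m-MPI dye; CellTiter-Glo incubation was 30 min at room temperature.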

[5] = qHTS assay for small molecule disruptors of the mitochondrial membrane potential (AID 720635); further: potency means the concentration at half of the fitted maximal effect
Summary of the method: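 Mitochondrial membrane potential tracked with Mito-MPS dye, red aggregates (ex 540/em 590 nm) against green monomers (ex 490/em 535 nm). Compound treatment 1 hr at 37C, dye 30 min in HepG2.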

[6] = qHTS assay to test for compound auto fluorescence at 590 nm (red) in HepG2 cells (AID 720674)
Summary of the method: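 1 hr compound incubation on HepG2 cells, 37 C, 5% CO2; plate read ex 540 nm / em 590 nm; intensities reported as Rose Bengal sodium equivalents.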

[7] = qHTS assay to test for compound auto fluorescence at 535 nm (green) in HepG2 cells (AID 720675)
[8] = qHTS assay to test for compound auto fluorescence at 460 nm (blue) in HEK293 cells (AID 720678)
Summary of the method: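 HEK293, 2,000 cells/well, 10% dialyzed FBS; attach 4-5 hr 37C; pin compound or DMSO; o/n 37C/5% CO2; fluorescence 405/460 nm; triamterene-equivalent units.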

[9] = qHTS assay to test for compound auto fluorescence at 590 nm (red) in HEK293 cells (AID 720679)
Summary of the method: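 Intensity at 540nm excitation and 590nm emission is reported as Rose Bengal sodium-equivalent autofluorescence. Measurements followed overnight exposure (37C, 5% CO2) of HEK293 cells, 2,000 per well, to 23 nL compound.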

[10] = qHTS assay to test for compound auto fluorescence at 535 nm (green) in HEK293 cells (AID 720680)
[11] = qHTS assay to test for compound auto fluorescence at 460 nm (blue) in HEK293 cell free culture (AID 720681)
Summary of the method: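 Blue fluorescence (Ex 405/Em 460 nm, triamterene-equivalent) was read immediately after pin transfer of compound or DMSO into medium (DMEM, 10% FBS) without cells.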

[12] = qHTS assay to test for compound auto fluorescence at 535 nm (green) in HEK293 cell free culture (AID 720682)
Summary of the method: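 Each library compound, or DMSO control, is added by pintool to medium alone, comprising DMEM and 10% FBS. Emission at 535 nm following 485 nm excitation is quantified against fluorescein.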

[13] = qHTS assay to test for compound auto fluorescence at 590 nm (red) in HEK293 cell free culture (AID 720683)
Summary of the method: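 Red-channel autofluorescence of compounds in culture medium (DMEM, 10% FBS), no cells, measured at 540/590 nm. Rose Bengal sodium is the reference fluorophore for equivalence.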

[14] = qHTS assay to test for compound auto fluorescence at 590 nm (red) in HepG2 cell free culture (AID 720684)
Summary of the method: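 No cells present: MEM + 10% FBS only. Compound pinned in, red label read (540/590 nm). Activity = fluorescence equivalent to Rose Bengal sodium.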

[15] = qHTS assay to test for compound auto fluorescence at 460 nm (blue) in HepG2 cell free culture (AID 720685)
Summary of the method: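 Cell-free plates of MEM plus 10% FBS received 23 nL compound or DMSO vehicle; blue-channel (405/460 nm) intensity scored against triamterene as reference fluorophore.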

[16] = qHTS assay to test for compound auto fluorescence at 535 nm (green) in HepG2 cell free culture (AID 720686)
[17] = qHTS assay to test for compound auto fluorescence at 460 nm (blue) in HepG2 cells (AID 720687)
Summary of the method: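 Blue-channel autofluorescence (Ex/Em 405/460 nm, triamterene-equivalent) was measured after 1 hr compound exposure at 37 C, 5% CO2. Cells were HepG2, plated overnight at 37 C in MEM plus 10% FBS.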

[18] = qHTS assay for small molecule agonists of the p53 signaling pathway (AID 651631; calls by dose curve; further: nearly all actives have a fitted effect of over 15% in size; further: potency means the concentration at half of the fitted maximal effect)
Summary of the method: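 Beta-lactamase reporter activity under p53 response elements was quantified in HCT-116 cells by FRET fluorescence, following 16 h incubation with test compounds at 37 °C and 2 h substrate development at room temperature.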

[19] = target: Glucocorticoid receptor (Homo sapiens) (UniProt P04150); assay: qHTS assay to identify small molecule agonists of the glucocorticoid receptor (GR) signaling pathway (AID 720691; active means well fitted activation curve with a large enough effect in the signal ratio in the repeat runs, not every such curve was filed as active; the % refers to the signal ratio); details: GR-bla HeLa, beta-lactamase reporter ratio, 18 h; activation: at 62.4 µM (top of the series)
Chain of Glucocorticoid receptor (Homo sapiens) (P04150 whole entry, looked up): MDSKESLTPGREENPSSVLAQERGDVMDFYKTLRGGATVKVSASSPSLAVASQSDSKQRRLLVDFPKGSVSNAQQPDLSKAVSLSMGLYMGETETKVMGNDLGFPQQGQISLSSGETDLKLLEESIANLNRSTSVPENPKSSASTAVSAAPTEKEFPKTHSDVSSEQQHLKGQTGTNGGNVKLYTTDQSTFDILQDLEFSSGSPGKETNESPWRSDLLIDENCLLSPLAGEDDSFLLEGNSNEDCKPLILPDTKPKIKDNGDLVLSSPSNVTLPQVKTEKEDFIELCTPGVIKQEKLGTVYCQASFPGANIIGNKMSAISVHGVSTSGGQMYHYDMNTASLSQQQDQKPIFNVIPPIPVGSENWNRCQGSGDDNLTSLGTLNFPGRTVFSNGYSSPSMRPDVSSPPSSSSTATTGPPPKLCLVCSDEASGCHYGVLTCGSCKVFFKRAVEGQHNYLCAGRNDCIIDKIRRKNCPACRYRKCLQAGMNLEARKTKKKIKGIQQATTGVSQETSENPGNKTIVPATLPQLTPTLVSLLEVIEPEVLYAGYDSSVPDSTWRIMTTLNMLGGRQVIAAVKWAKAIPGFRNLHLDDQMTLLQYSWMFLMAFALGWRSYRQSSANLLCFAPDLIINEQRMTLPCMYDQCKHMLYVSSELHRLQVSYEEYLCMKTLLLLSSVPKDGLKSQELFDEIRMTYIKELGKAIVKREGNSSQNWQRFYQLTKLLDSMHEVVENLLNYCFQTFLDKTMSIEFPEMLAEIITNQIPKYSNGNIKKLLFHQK
Summary of the method: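 Steps: seed GR-bla HeLa cells, incubate 4 h at 37 C/5% CO2; pin-transfer DMSO-dissolved compounds; incubate 18 h at 37 C; add LiveBLAzer B/G FRET substrate; after 2 h at room temperature, measure fluorescence.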

[20] = target: Glucocorticoid receptor (Homo sapiens) (UniProt P04150); assay: qHTS assay to identify small molecule antagonists of the glucocorticoid receptor (GR) signaling pathway (AID 720692; active means well fitted inhibition curve with a large enough effect in the signal ratio in the repeat runs, not every such curve was filed as active; the % refers to the signal ratio; further: potency means the concentration at half of the fitted maximal effect)
Summary of the method: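 Antagonism was scored as loss of dexamethasone-driven (5 nM final) reporter signal in HeLa cells bearing a glucocorticoid response element–beta-lactamase construct, after 18 h compound exposure at 37 C and 2 h FRET substrate loading.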

Row | SMILES | Potency [1] | Potency [2] | Potency [3] | Potency [4] | Potency [5] | Potency [6] | Potency [7] | Potency [8] | Potency [9] | Potency [10] | Potency [11] | Potency [12] | Potency [13] | Potency [14] | outcome [15] | Potency [16] | outcome [17] | Potency [18] | Potency [19] | Potency [20]
1 | O=P(O)(O)OC[C@H]1O[C@](O)(COP(=O)(O)O)[C@@H](O)[C@@H]1O | inactive | inactive | inactive | inactive | inactive | inactive | inactive | inactive | inactive | inactive | inactive | inactive | inactive | inactive | inactive | inactive | inactive | – | – | –
2 | CCN(CC)CCOC(=O)c1ccc(N)cc1Cl | – | inactive | inactive | inactive | – | inactive | inactive | inactive | inactive | inactive | inactive | inactive | inactive | inactive | inactive | inactive | inactive | inactive | inactive | inactive
3 | COc1cc(/C=C/C(=O)N2CCN(CC(=O)N3CCCC3)CC2)cc(OC)c1OC | inactive | inactive | inactive | inactive | inactive | inactive | inactive | inactive | inactive | inactive | inactive | inactive | inactive | inactive | inactive | inactive | inactive | – | – | –
4 | Cc1cc(/C=C/c2ccc3cc(N(C)C)ccc3[n+]2C)c(C)n1-c1ccccc1 | – | 5.07 µM (active) | – | inactive | 1.43 µM (active) | – | – | inactive | – | inactive | inactive | inactive | – | – | inactive | inactive | inactive | 9.02 µM (active) | inactive | –
5 | CC(Oc1ccccc1)C(=O)N[C@@H]1C(=O)N2[C@@H]1SC(C)(C)[C@@H]2C(=O)O (stereo not given in full) | inactive | inactive | inactive | inactive | inactive | inactive | inactive | inactive | inactive | inactive | inactive | inactive | inactive | inactive | inactive | inactive | inactive | – | inactive | –
6 | C[C@H](CCCC(C)(C)O)[C@H]1CC[C@H]2[C@@H]3CC=C4C[C@@H](O)CC[C@]4(C)[C@H]3CC[C@]12C | inactive | inactive | inactive | inactive | inactive | inactive | inactive | inactive | inactive | inactive | inactive | inactive | inactive | inactive | inactive | inactive | inactive | – | inactive | –
7 | C[C@]12CC[C@@H]3c4ccc(OC(=O)c5ccccc5)cc4CC[C@H]3[C@@H]1CC[C@@H]2O | inactive | inactive | inactive | inactive | 2.98 µM (active) | inactive | inactive | inactive | inactive | inactive | inactive | inactive | inactive | inactive | inactive | inactive | inactive | – | inactive | 6.01 µM (active)
8 | CO[C@H]1C[C@@H]2CC[C@@H](C)[C@@](O)(O2)C(=O)C(=O)N2CCCC[C@H]2C(=O)O[C@H]([C@H](C)C[C@@H]2CC[C@@H](OCCO)[C@H](OC)C2)CC(=O)[C@H](C)/C=C(\C)[C@@H](O)[C@@H](OC)C(=O)[C@H](C)C[C@H](C)/C=C/C=C/C=C/1C | inactive | 21.1 µM (active) | 29.8 µM (active) | inactive | 21.1 µM (active) | inactive | inactive | inactive | inactive | inactive | inactive | inactive | inactive | inactive | inactive | inactive | inactive | – | inactive | 7.56 µM (active)
9 | CC[C@H](C)[C@@H]1NC(=O)[C@H](Cc2ccc(O)cc2)NC(=O)[C@@H](N)CSSC[C@@H](C(=O)N2CCC[C@H]2C(=O)N[C@@H](CC(C)C)C(=O)NCC(N)=O)NC(=O)[C@H](CC(N)=O)NC(=O)[C@H](CCC(N)=O)NC1=O | inactive | inactive | inactive | inactive | inactive | inactive | inactive | inactive | inactive | inactive | inactive | inactive | inactive | inactive | inactive | inactive | inactive | – | inactive | –
10 | CN1CCN2c3ncccc3Cc3ccccc3C2C1 (stereo not given) | inactive | inactive | inactive | inactive | inactive | inactive | inactive | inactive | inactive | inactive | inactive | inactive | inactive | inactive | inactive | inactive | inactive | – | inactive | inactive
